High-throughput results (PubChem BioAssay)
Anthrax LF inh2: anthrax lethal factor protease inhibition; P15917; multiplex microsphere protease cleavage assay, LF; inhibition, % at 10 µM; 360,000 compounds, 0.12% hits; AID 588501
BoNT A protease: inhibitors of Botulinum neurotoxin A light chain protease; multiplex microsphere protease substrate cleavage, flow cytometry; inhibition, % at 10 µM; 360,000 compounds, 0.17% hits
GDH-TPI inh: counter-screen for M. tuberculosis FBA inhibitors: GDH-TPI coupled enzymes. GDH-TPI coupled enzyme counterscreen, NADH absorbance. inhibition, % at 4.8 µM. 360,000 compounds, 1.2% hits. AID 588335; in the data active = inhibition above about 30%
BoNT F protease: BoNT F light chain protease inhibition. 360,000 compounds, 0.22% hits. Multiplex microsphere protease cleavage assay, flow cytometry. inhibition, % at 10 µM. AID 588497; in the data active = inhibition above about 35%, passing the limit was not always enough; inconclusive = no clear call, values can overlap the other calls
Bead autofluor: flagged as autofluorescent in microsphere protease counterscreen; compound autofluorescence counterscreen, microsphere flow cytometry; active compounds read high; fluorescence intensity (no concentration beside the values); 360,000 compounds, 3.1% hits; AID 624483; in the data active = fluorescence intensity above about 16000; inconclusive = no clear call, values can overlap the other calls
FBA Mtb inh: inhibitors of M. tuberculosis fructose-bisphosphate aldolase | P9WQA3 | purified M. tuberculosis FBA, fluorescence read-out | inhibition, % at 1 µM | 360,000 compounds, 2.3% hits | AID 588726; in the data active = inhibition above about 27%
Target sequence (P9WQA3 whole entry, looked up): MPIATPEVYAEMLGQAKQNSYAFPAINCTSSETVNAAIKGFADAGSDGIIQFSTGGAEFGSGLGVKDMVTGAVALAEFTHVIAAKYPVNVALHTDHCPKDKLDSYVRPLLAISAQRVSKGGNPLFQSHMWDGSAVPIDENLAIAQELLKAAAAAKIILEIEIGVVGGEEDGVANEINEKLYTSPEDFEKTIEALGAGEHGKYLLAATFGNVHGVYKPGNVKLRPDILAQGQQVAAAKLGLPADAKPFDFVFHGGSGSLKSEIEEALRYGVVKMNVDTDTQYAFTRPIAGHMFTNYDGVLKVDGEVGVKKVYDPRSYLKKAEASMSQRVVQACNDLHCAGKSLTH
Large screens that a line does not name were inactive. The list is not random: actives were taken first. Their share in the collection is about 6.7%. Rule as the data show it, unless noted: active = inhibition above about 30%; inconclusive = no clear call, values can overlap the other calls; inactive = below that.

CC(C)=CCSc1nnc([C@@H](NC(=O)OC(C)(C)C)C(C)C)o1	BoNT A protease inconclusive, Bead autofluor 22591
CCc1cccc(N=c2c([N+](=O)[O-])nn(-c3ccc(Cl)cc3)n2O)c1	Bead autofluor 22799
COc1ccc(OC)c(NC(=O)CCNC(=O)N2CC(=O)Nc3ccccc32)c1	none
C=CCn1c(SCC(=O)C(C)(C)C)nnc1-c1cccs1	Bead autofluor 23404
Cc1cc(C(=O)Nc2ccc(CC(=O)O)cc2)c(C)o1	none
Cc1c(NC(=O)c2cc3c(s2)-c2ccccc2OC3)cccc1[N+](=O)[O-]	GDH-TPI inh 36
N/C(COc1cccc(Cl)c1)=N\O	none
CC1(C)CC(=O)C=C(c2ccc3[nH]ccc3c2)C1	GDH-TPI inh 33.9
O=C(O)c1cccc(CN2C(=O)S/C(=C/c3cccc([N+](=O)[O-])c3)C2=O)c1	GDH-TPI inh 44
Cc1cc(NC(=O)COc2ccc3c(C)c(C)c(=O)oc3c2)no1	none
O=C(Nc1ccc2oc(-c3cccnc3)nc2c1)c1cc2ccccc2o1	none
CC(=O)N1CCN(C(=O)c2ccc(Cl)c(S(=O)(=O)N3CCCC3)c2)CC1	none
CCCN1CCN(CCCNC(=O)c2cc3c(=O)oc4ccc(C)cc4c3s2)CC1	none
Cc1ccc(-c2cn3cccnc3n2)cc1	FBA Mtb inh active
CCOCCCN=Cc1c(O)n(Cc2ccccc2)c(=O)[nH]c1=O	none
Cc1nn(-c2ccccc2)c2c1CC1(C(=O)N(C)C(=O)N(C)C1=O)C1CCCCN21 (stereo not drawn)	none
Cc1ccc(Cl)cc1NC(=O)CCCN1C(=O)c2cccnc2C1=O	none
COc1ccc(CNC(=O)C2CCN(S(=O)(=O)c3c(C)noc3/C=C/N(C)C)CC2)cc1	GDH-TPI inh 45.0
O=C1CC(N2CCN(c3ccc(O)cc3)CC2)C(=O)N1Cc1cccs1 (stereo not drawn)	none
COc1ccc(-c2noc(CN3CCCCC3)n2)cc1OC	Bead autofluor 21443
CCc1cc[n+](-c2nc([O-])sc2C=O)cc1	none
CCOC(=O)CCNC(=O)N1CCCC(C(=O)c2cc(C)c(OC)c(C)c2)C1 (stereo not drawn)	none
COc1ccc(S(=O)(=O)Cc2ccc(C(=O)NCCCN(C)c3ccccc3)o2)cc1	BoNT A protease inconclusive, Bead autofluor 22186
Cc1occc1C(=O)N/N=C/c1ccc(N(C)C)cc1	GDH-TPI inh 81, BoNT F protease inconclusive
CCOc1ccc(NC(=O)CN2CCN(CC(=O)Nc3ccc(Cl)c(C(F)(F)F)c3)CC2)cc1	Bead autofluor 26476
CC(=O)C1=C(O)C(=CC=Cc2ccccc2)OC1=O	GDH-TPI inh 31
COc1ccc2c(COC(=O)c3ccc(C)c(S(=O)(=O)N4CCOCC4)c3)cc(=O)oc2c1	Bead autofluor inconclusive
CCc1nc2scc(-c3ccc(C)cc3)c2c(=O)n1N	none
Cn1ncc([N+](=O)[O-])c1C(=O)Nc1ccn(Cc2ccccc2F)n1	Bead autofluor 24402
CN(C(=O)COC(=O)c1ccc(Cl)cc1N)C1CCS(=O)(=O)C1 (stereo not drawn)	FBA Mtb inh 67
Cn1c(=O)c2c(ncn2CCN(CCO)Cc2ccccc2)n(C)c1=O	Bead autofluor 20125
Cc1ccc(C(=O)O/N=C(\N)c2ccc(Br)cc2)cc1C	none
COc1ccc2nc(-c3cccc(N)c3)[nH]c2c1	BoNT F protease inconclusive, FBA Mtb inh 176.8
Cc1nc(Cl)cc(N/N=C/c2ccc(O)cc2O)n1	GDH-TPI inh 59 (no result: Anthrax LF inh2, BoNT A protease, BoNT F protease, Bead autofluor)
O=C(c1cc(-c2ccc(Cl)cc2)on1)N1CCCC1	none
COc1ccc2c(c1)c(CC(=O)NCc1cc([N+](=O)[O-])ccc1O)c(C)n2C(=O)c1ccc(Cl)cc1	none
Cc1c(C2N3CC4(C)CN2CC(C)(C3)C4=O)c2ccccc2n1C (stereo not drawn)	Bead autofluor 22039
CC1CN(C(=O)Nc2ccc3c(c2)OCO3)CC(C)O1 (stereo not drawn)	Bead autofluor 20354
COc1cc(OC)c(C2C(C#N)=C(N)Oc3cc(C)n(CCCN4CCOCC4)c(=O)c32)cc1OC (stereo not drawn)	none
CCc1nc2nc(C)c(NS(=O)(=O)c3ccc(C)c(C)c3)c(=O)n2[nH]1	none
O=C1CSC(c2ccccc2O)N1Cc1ccccc1 (stereo not drawn)	none
CC(C)(C)c1ccc(C(=O)/C=C2\NC(=O)CS2)cc1	GDH-TPI inh 48
N#C/C(=C\c1cccnc1)C(=O)Nc1ccccc1[N+](=O)[O-]	none
CCOc1ccc(NC(=S)Nc2cccc3cnccc23)cc1	none
CC(OC(=O)CCC(=O)c1cccs1)C(=O)Nc1ccc(Cl)cn1 (stereo not drawn)	none
Cc1cc2cc(CN(CCCO)S(=O)(=O)c3cccc4nsnc34)c(=O)[nH]c2cc1C	Bead autofluor 22386
CCOC(=O)COc1ccc2c(=O)cc(-c3ccccc3)oc2c1	none (no result: Anthrax LF inh2, BoNT A protease, BoNT F protease, Bead autofluor)
Nc1cccc(-c2cn3cccnc3n2)c1	none
CCS(=O)(=O)n1nc(-c2ccc(Cl)cc2)nc1SC	Bead autofluor 22674
O=C(c1cc2c(s1)-c1ccccc1OC2)N1CCC2(CC1)OCCO2	GDH-TPI inh 40, FBA Mtb inh active
Cc1ccc(SC(C)C(=O)Nc2c(C)n(C)n(-c3ccccc3)c2=O)cc1 (stereo not drawn)	none
O=C(CN1C(=O)S/C(=C/C=C/c2ccccc2)C1=O)Nc1ccc(C(=O)O)cc1	none
COc1cc(C(=O)N(Cc2ccc(F)cc2)C2CCS(=O)(=O)C2)cc(OC)c1OC (stereo not drawn)	Bead autofluor 17106
COc1cccc(N2CCN(C(=O)C3C4C=CC5(CN(Cc6ccccc6Cl)C(=O)C35)O4)CC2)c1 (stereo not drawn)	Bead autofluor 23129
CCc1cc(C(=O)NNC(=S)Nc2cc(C)ccc2C)cs1	Bead autofluor 23483
COc1cc(C(=S)N2CCOCC2)ccc1OS(=O)(=O)c1ccc(NC(C)=O)cc1	none
NC(=O)c1cc(Cc2ccccc2)sc1NC(=O)c1ccco1	GDH-TPI inh 39.3
COc1ccc(C(=O)NCCNC(C)=O)cc1S(=O)(=O)NCc1ccc(Cl)cc1	Bead autofluor 19992
CCN=C(Nc1cccc(F)c1)SC1CC(=O)N(c2ccc(OC)cc2)C1=O (stereo not drawn)	none
CCCc1nc2oc3c(NCC4CCCO4)ncnc3c2c2c1COC(C)(C)C2 (stereo not drawn)	Bead autofluor 22258
CCC(Sc1nc(C)cc(=O)[nH]1)C(=O)Nc1ccc(Cl)cn1 (stereo not drawn)	none
Cn1c2ccccc2c2nnc(SCC(=O)Nc3cccc(O)c3)nc21	GDH-TPI inh 35, BoNT F protease inconclusive
c1csc(-c2nc(CN3CCSCC3)cs2)c1	BoNT F protease inconclusive
O=C(CSCc1cccc(Cl)c1)NCc1ccc2c(c1)OCO2	Bead autofluor 21289
C/C(=N\NC(=O)c1nnn(-c2nonc2N)c1-c1ccccc1)c1ccccc1O	none
COC(=O)c1ccc(CNC(=O)COC(=O)/C=C/c2ccc(OC)c(OC)c2)cc1	none (no result: Anthrax LF inh2, BoNT A protease, BoNT F protease, Bead autofluor)
COc1ccc(CN2CC(C(=O)NCCc3ccc(C)cc3)CC2=O)cc1 (stereo not drawn)	Bead autofluor 20337
CCOC(=O)C1=C(N)Oc2cc(C)oc(=O)c2C12C(=O)N1c3c(cccc32)C(C)CC1(C)C (stereo not drawn)	none
